Screens: PubChem BioAssay, National Center for Advancing Translational Sciences (NCATS)
Most compounds without a hit are left out; they make up all but 11% or so of the library.
IMPase cell inh: qHTS Assay for Identifying the Cell-Membrane Permeable IMPase Inhibitors; CHO-M1 cells, IP1 accumulation, HTRF TR-FRET ratio; Inositol monophosphatase 1 (Rattus norvegicus), P97697; 120,000 tested, under 10 active; AID 901, 2007; inhibition (IP1 accumulation), % at 46.1 µM; active = well fitted curve in the direction sought with a large enough effect in the signal ratio, not every such curve was filed as active; inconclusive = small, poorly fitted or top-dose-only effect, or a change in a side signal; inactive = no such curve, though single readings can be large or run the other way; the % refers to the signal ratio;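 also: cells stimulated with carbachol in lithium chloride buffer; plate controls were DMSO basal wells for no effect and reference inhibitor wells for full effect; higher means more IMPase inhibition seen as more IP1 and lower FRET ratio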
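Cellular IMPase inhibition is scored as a rise in cytosolic IP1, detected by competitive TR-FRET between d2-labelled IP1 and a europium anti-IP1 antibody. M1-expressing CHO cells were stimulated with carbachol for 30 min at 37C, with lithium (50 mM LiCl) present in the buffer.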
PNC assembly inh: High Content Assay for Compounds that inhibit the Assembly of the Perinucleolar Compartment; activity change (PNC), negative = inhibition, % at 10 µM; PC3M PTB-GFP, PNC prevalence imaging, 16 h; hits give low values; AID 2417, 2010; 3.1% of 140,000 active;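 active = readout at or below -70, meaning at least 70% loss of cells showing the perinucleolar compartment, a nuclear body marking cancer cells; inconclusive = readout between -30 and a set limit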;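 also: plate controls were DMSO wells for no effect and camptothecin positive control wells for full effect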
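Read-out is percentage of cells bearing a perinucleolar compartment, from automated 20x imaging of fixed, Hoechst-stained PC3M PTB-GFP cells. Cells were seeded 4 h, then exposed 16 h to compound (23 nl of library stock) in duplicate plates.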
HPGD inh: qHTS Assay for Inhibitors of HPGD (15-Hydroxyprostaglandin Dehydrogenase); 15-hydroxyprostaglandin dehydrogenase [NAD(+)] (Homo sapiens), P15428; purified HPGD, NADH fluorescence kinetic, PGE2 substrate; Potency, µM, without a hit: at the top dose activity change, negative = inhibition, usual class: inhibitors; 4.3% of 150,000 active; active = well fitted inhibition curve with a large enough effect, not every such curve was filed as active; inconclusive = small, poorly fitted or top-dose-only effect, or another doubt; inactive = no such curve, though single readings can be large or run the other way; also: potency is read from the fitted curve at half-maximal effect
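20 nM HPGD preincubated 15 min at room temperature with compound in 50 mM Tris-HCl pH 8, 0.01% Tween 20. Started with 1 mM NAD+ and 30 uM prostaglandin E2; NADH fluorescence (360/450 nm) read 5 times over 30-s intervals, last minus first.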
ALDH1A1 block: qHTS Assay for Inhibitors of Aldehyde Dehydrogenase 1 (ALDH1A1). Purified ALDH1A1, NADH fluorescence, propionaldehyde substrate. Potency, µM (doses to about 75.3 µM), inactives show at the highest dose activity, negative = inhibition, most hits filed as inhibitors. 7.3% of 220,000 active; active = well fitted inhibition curve with a large enough effect, not every such curve was filed as active; inconclusive = small, poorly fitted or top-dose-only effect, or another doubt; inactive = no such curve, though single readings can be large or run the other way;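 also: potency is read from the fitted curve at half-maximal effect; plate controls were no enzyme wells and a reference inhibitor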
Target sequence (P00352 whole entry, looked up): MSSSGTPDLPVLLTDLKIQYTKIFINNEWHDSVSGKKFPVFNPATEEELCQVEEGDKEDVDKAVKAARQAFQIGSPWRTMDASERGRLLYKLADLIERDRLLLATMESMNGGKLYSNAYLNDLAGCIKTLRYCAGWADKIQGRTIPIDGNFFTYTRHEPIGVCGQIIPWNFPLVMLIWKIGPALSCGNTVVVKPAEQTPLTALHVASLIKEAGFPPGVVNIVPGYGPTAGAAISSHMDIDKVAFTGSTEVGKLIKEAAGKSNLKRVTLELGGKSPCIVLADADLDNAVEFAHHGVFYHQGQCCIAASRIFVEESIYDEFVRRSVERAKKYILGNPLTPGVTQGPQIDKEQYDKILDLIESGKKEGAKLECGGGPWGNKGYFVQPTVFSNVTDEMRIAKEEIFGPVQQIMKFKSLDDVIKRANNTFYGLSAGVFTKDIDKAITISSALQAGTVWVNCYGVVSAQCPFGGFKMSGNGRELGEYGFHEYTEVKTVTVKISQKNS
IMPase Li cell: qHTS Assay for Identifying the Cell-Membrane Permeable IMPase Inhibitors: Potentiation with Lithium. Potency, µM (highest dose often 59.4 µM), for inactives: at the top dose activity, negative = IMPase inhibition, most hits filed as inhibitors. 0.35% of 210,000 active. AID 1457, 2008. CHO-M1 cells, IP1 TR-FRET (IP-One), carbachol + lithium;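 also: IP1 builds up when IMPase is blocked and the TR-FRET signal falls; potency is read from the fitted curve at half-maximal effect; plate controls were basal vehicle for no effect and high inhibitor control for full effect; nearly all actives have a fitted effect of over 50% in size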
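CHO cells stably expressing M1 receptor (2000/well, cultured 16–30 h) treated 30 min at 37C with compound plus low lithium. Cytosolic IP1 by TR-FRET (665/620 ratio and 620 channel) after 10 min lysis; AC50 by Hill fit.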
12-hLO inh: qHTS Assay for Inhibitors of 12-hLO (12-human lipoxygenase). purified 12-hLO, xylenol orange hydroperoxide absorbance. 0.12% of 150,000 active. Polyunsaturated fatty acid lipoxygenase ALOX12 (Homo sapiens), P18054. Potency, µM (top dose mostly 57.1 µM), without a hit: at the highest dose activity change, negative = inhibition, most hits filed as inhibitors; also: potency is read from the fitted curve at half-maximal effect; nearly all actives have a fitted effect of over 55% in size
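Xylenol orange chromogenic assay: hydroperoxide from 12hLO oxidises Fe(II), giving red-shifted Fe(III)-XO absorbance. Conditions: 150 nM enzyme, 40 uM arachidonic acid, 25 mM Hepes pH 7.0, 0.01% Triton X-100, 30 min, room temperature.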
Numbers without * were called inactive; [ ] = another dose, or the depositor's remark. Unless noted, calls follow the shape of the dose curve; as a rule, active = well fitted curve in the direction sought with a large enough effect; inconclusive = small, poorly fitted or top-dose-only effect, or another doubt; inactive = no such curve, though single readings can be large; an effect the other way counts as inactive or inconclusive. Unless noted, % is scaled to controls: 0 for no effect and ±100 for the full control effect.

`Cc1cccc(-n2c(C)cc(C(=S)N3CCOCC3)c2C)c1C` gave ALDH1A1 block inconclusive and IMPase Li cell 7%.
For COC(=O)[C@@H]1CC[C@H](C)[C@@H](c2ccc(C)cc2)N1C(=O)c1ccc(/C=N\O[C@@H]2O[C@H](COC(C)=O)[C@H](OC(C)=O)[C@H](OC(C)=O)[C@H]2OC(C)=O)cc1 the results were ALDH1A1 block 13%[13.5 µM].
For CC(=O)Nc1nonc1-c1nc2ccccc2n1Cc1nnc(C)o1 the results were IMPase cell inh 2, PNC assembly inh -87*, HPGD inh inconclusive, ALDH1A1 block inconclusive, IMPase Li cell 7%[38.3 µM] and 12-hLO inh -3%.
`CC/C=C\C/C=C\C/C=C\C/C=C\C/C=C\C/C=C\CCC(=O)NCCCC(=O)O` gave HPGD inh -8%, ALDH1A1 block 2%, IMPase Li cell 6% and 12-hLO inh 0%.
Cc1ccc2c(c1)C(=O)OC(C(=O)Nc1ccc(C(=O)O)cc1)C2 (centres undefined) was read as IMPase cell inh 8.
For CN(C(=O)c1ccccc1Cl)C1CCCCC1 the results were IMPase cell inh 15, PNC assembly inh inconclusive, HPGD inh 28µM*, ALDH1A1 block 1%, IMPase Li cell 31%[38.3 µM] and 12-hLO inh 1%.
`CCN(CC(=O)NCc1ccccn1)S(=O)(=O)c1ccc(Cl)cc1` gave IMPase cell inh -10, PNC assembly inh inconclusive, HPGD inh 22µM*, ALDH1A1 block inconclusive, IMPase Li cell 16%[38.3 µM] and 12-hLO inh 0%.
Screening CN(C)CCCN1c2ccccc2C(C)(C)c2ccccc21 returned HPGD inh -7%, ALDH1A1 block -8%[13.5 µM], IMPase Li cell 6% and 12-hLO inh 11%[11.4 µM].
`c1ccc(NCCCNc2ccccc2)cc1` gave IMPase cell inh 0, PNC assembly inh -26, HPGD inh -4%, ALDH1A1 block 20µM*, IMPase Li cell 30%[38.3 µM] and 12-hLO inh 0%.
For CCCc1nc2c(sc3nc4c(cc32)COC(C)(C)C4)c(=O)n1CCN(C)C the results were ALDH1A1 block inconclusive and IMPase Li cell 7%.
CC(=O)Oc1oc(-c2ccccc2)nc1C=Nc1ccc(N(C)C)cc1 was read as ALDH1A1 block 0.56µM*.
`O=C1CCC[C@@H]2CC(NCc3ccc(Cl)c(Cl)c3)C[C@@H]3CCN1[C@H]23` (some centres undefined) gave HPGD inh -7%, ALDH1A1 block 6%, IMPase Li cell 7% and 12-hLO inh -4%[0.00818 µM].
For Cc1cccc(NC(=O)CSc2nc3[nH]ncc3c(=O)[nH]2)c1C the results were PNC assembly inh 10, HPGD inh -12%, ALDH1A1 block inconclusive, IMPase Li cell 0% and 12-hLO inh -3%.
Screening O=C(O)Cc1ccc(NC(=S)NCc2ccco2)cc1 returned PNC assembly inh -10, HPGD inh -12%, ALDH1A1 block 4%, IMPase Li cell -3% and 12-hLO inh 2%.
Cc1cccc(NC(=O)CCC(=O)OCC(=O)c2ccc(Oc3ccc([N+](=O)[O-])cc3)cc2)c1 was read as PNC assembly inh 9, HPGD inh -21%, ALDH1A1 block 7.1µM*, IMPase Li cell 0% and 12-hLO inh 1%.
Screening Cc1ccc(CN(C)C(=O)c2cc(COc3ccc(F)cc3Cl)on2)o1 returned ALDH1A1 block 7.1µM* and IMPase Li cell 19%.
For COc1ccc(-c2cc(C(=O)N/N=C/c3ccc(OC)c(OC)c3)[nH]n2)cc1 the results were HPGD inh inconclusive, ALDH1A1 block inconclusive and 12-hLO inh -4%.
